Measurements reported in ChEMBL document CHEMBL2218924, “A broad activity screen in support of a chemogenomic map for kinase signalling research and drug discovery” (Biochem J, 2013).

Assays:
[1] = molecular target: MAP kinase-activated protein kinase 2 (Homo sapiens) (UniProt P49137); conditions: at 10 µM
[2] = molecular target: MAP kinase-activated protein kinase 3 (Homo sapiens) (UniProt Q16644); conditions: at 10 µM
[3] = molecular target: Serine/threonine-protein kinase MARK1 (Homo sapiens) (UniProt Q9P0L2); conditions: at 1 µM
[4] = molecular target: Serine/threonine-protein kinase MARK1 (Homo sapiens) (UniProt Q9P0L2); conditions: at 10 µM
[5] = molecular target: Dual specificity mitogen-activated protein kinase kinase 1 (Homo sapiens) (UniProt Q02750); conditions: at 1 µM
[6] = molecular target: Dual specificity mitogen-activated protein kinase kinase 1 (Homo sapiens) (UniProt Q02750); conditions: at 10 µM
[7] = molecular target: Maternal embryonic leucine zipper kinase (Homo sapiens) (UniProt Q14680); conditions: at 1 µM
[8] = molecular target: Maternal embryonic leucine zipper kinase (Homo sapiens) (UniProt Q14680); conditions: at 10 µM
[9] = molecular target: Misshapen-like kinase 1 (Homo sapiens) (UniProt Q8N4C8); conditions: at 1 µM
[10] = molecular target: Misshapen-like kinase 1 (Homo sapiens) (UniProt Q8N4C8); conditions: at 10 µM
[11] = molecular target: T1, Dual specificity mitogen-activated protein kinase kinase 6 (Homo sapiens) (UniProt P52564); conditions: at 1 µM
T1 sequence (whole entry): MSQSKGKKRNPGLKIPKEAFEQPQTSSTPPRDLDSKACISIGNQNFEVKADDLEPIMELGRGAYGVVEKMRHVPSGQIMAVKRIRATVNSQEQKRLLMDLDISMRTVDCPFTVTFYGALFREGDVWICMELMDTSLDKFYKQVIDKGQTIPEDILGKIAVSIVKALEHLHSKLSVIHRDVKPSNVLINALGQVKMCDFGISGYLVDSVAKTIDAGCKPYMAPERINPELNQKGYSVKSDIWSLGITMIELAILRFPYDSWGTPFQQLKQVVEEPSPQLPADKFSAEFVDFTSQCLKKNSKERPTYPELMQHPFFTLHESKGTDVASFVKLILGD

[12] = molecular target: T1, Dual specificity mitogen-activated protein kinase kinase 6 (Homo sapiens); conditions: at 10 µM
[13] = molecular target: T2, Dual specificity mitogen-activated protein kinase kinase 7 (Homo sapiens) (UniProt O14733); conditions: at 1 µM
T2 sequence (whole entry): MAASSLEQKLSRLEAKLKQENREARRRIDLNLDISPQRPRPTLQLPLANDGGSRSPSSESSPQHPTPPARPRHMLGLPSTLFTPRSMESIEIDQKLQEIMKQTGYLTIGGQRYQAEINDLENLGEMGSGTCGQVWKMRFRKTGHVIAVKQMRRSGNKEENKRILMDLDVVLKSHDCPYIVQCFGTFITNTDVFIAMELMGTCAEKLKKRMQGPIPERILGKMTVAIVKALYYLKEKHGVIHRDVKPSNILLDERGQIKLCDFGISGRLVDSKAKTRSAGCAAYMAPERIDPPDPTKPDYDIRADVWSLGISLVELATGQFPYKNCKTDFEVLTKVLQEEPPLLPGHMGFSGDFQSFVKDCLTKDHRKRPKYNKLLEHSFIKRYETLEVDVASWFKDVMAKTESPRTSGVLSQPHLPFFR

[14] = molecular target: T2, Dual specificity mitogen-activated protein kinase kinase 7 (Homo sapiens); conditions: at 10 µM
[15] = molecular target: Myosin light chain kinase, smooth muscle (Homo sapiens) (UniProt Q15746); conditions: at 1 µM
[16] = molecular target: Myosin light chain kinase, smooth muscle (Homo sapiens) (UniProt Q15746); conditions: at 10 µM
[17] = molecular target: Mitogen-activated protein kinase kinase kinase 9 (Homo sapiens) (UniProt P80192); conditions: at 1 µM
[18] = molecular target: Mitogen-activated protein kinase kinase kinase 9 (Homo sapiens) (UniProt P80192); conditions: at 10 µM
[19] = molecular target: Serine/threonine-protein kinase MRCK alpha (Homo sapiens) (UniProt Q5VT25); conditions: at 1 µM
[20] = molecular target: Serine/threonine-protein kinase MRCK alpha (Homo sapiens) (UniProt Q5VT25); conditions: at 10 µM

Chain of Maternal embryonic leucine zipper kinase (Homo sapiens) (Q14680 whole entry, looked up): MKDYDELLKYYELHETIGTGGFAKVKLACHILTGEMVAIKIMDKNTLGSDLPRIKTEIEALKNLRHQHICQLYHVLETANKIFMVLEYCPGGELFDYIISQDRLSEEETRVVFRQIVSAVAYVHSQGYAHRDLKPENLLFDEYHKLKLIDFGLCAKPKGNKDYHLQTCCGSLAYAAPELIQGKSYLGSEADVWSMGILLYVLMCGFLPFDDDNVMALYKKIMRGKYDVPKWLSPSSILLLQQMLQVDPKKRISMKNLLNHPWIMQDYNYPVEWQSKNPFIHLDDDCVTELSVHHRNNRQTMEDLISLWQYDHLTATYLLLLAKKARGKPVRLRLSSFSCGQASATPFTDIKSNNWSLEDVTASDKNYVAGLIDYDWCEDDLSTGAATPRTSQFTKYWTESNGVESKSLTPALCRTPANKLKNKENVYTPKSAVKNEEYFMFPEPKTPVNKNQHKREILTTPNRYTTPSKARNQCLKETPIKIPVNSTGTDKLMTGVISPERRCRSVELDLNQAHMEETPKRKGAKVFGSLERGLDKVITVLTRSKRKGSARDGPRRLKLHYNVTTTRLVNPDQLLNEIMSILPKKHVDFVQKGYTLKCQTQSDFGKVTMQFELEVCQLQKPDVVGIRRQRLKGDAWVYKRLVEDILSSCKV
Chain of MAP kinase-activated protein kinase 3 (Homo sapiens) (Q16644 whole entry, looked up): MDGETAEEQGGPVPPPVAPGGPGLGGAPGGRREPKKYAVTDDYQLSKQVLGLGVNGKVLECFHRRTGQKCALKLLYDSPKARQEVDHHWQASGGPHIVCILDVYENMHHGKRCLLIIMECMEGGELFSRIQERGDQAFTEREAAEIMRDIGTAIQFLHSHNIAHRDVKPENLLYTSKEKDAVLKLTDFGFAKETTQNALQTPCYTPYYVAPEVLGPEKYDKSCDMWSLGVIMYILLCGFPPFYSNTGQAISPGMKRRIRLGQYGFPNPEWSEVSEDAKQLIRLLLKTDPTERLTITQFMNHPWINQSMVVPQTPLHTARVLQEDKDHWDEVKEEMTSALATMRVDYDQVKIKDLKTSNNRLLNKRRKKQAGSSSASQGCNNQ
Chain of Dual specificity mitogen-activated protein kinase kinase 1 (Homo sapiens) (Q02750 whole entry): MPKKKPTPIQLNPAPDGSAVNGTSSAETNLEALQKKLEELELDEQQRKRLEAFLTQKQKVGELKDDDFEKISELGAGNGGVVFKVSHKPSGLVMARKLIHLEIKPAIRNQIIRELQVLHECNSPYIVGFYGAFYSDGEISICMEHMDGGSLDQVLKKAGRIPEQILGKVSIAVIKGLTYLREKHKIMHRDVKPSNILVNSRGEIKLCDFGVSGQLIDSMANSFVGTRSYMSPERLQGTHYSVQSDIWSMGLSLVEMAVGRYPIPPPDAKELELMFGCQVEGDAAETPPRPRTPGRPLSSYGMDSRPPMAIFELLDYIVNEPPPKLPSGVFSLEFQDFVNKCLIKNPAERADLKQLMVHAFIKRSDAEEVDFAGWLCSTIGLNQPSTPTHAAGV
Chain of Misshapen-like kinase 1 (Homo sapiens) (Q8N4C8 whole entry, looked up): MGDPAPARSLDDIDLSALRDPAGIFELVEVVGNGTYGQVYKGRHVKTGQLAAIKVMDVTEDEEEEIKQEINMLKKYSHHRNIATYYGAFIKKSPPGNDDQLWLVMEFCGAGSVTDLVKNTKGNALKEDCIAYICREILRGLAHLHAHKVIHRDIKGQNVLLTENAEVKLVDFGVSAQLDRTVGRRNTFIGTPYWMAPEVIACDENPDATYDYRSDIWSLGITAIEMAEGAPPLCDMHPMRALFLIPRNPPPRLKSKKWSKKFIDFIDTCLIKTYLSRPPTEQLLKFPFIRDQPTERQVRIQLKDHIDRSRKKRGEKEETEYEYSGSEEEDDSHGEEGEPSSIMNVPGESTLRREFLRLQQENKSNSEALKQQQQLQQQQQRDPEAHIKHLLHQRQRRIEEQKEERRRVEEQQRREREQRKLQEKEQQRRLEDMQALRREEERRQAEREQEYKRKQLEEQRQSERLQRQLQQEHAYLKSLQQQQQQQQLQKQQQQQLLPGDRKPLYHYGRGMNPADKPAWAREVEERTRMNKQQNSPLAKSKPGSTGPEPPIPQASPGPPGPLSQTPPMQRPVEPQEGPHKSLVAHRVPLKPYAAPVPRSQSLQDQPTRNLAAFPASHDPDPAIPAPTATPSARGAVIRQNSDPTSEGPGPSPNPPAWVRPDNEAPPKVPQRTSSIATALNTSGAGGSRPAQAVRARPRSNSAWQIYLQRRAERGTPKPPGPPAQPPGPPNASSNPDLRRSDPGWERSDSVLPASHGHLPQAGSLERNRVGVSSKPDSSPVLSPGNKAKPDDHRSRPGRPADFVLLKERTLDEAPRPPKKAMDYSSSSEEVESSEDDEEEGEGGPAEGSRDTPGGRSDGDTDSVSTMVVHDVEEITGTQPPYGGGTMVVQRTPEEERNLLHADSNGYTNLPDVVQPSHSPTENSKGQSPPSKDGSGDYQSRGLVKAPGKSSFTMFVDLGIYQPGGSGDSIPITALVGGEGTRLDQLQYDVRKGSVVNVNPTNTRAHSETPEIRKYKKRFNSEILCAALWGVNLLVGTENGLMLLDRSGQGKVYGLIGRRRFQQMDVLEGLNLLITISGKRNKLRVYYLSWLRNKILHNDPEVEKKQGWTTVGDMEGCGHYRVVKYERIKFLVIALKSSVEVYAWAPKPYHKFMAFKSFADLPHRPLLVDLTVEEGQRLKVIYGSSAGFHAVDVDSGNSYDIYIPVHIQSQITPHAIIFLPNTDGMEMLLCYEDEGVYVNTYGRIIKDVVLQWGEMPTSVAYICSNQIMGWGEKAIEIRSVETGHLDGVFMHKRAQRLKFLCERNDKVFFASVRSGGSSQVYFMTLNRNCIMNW
Chain of Serine/threonine-protein kinase MRCK alpha (Homo sapiens) (Q5VT25 whole entry): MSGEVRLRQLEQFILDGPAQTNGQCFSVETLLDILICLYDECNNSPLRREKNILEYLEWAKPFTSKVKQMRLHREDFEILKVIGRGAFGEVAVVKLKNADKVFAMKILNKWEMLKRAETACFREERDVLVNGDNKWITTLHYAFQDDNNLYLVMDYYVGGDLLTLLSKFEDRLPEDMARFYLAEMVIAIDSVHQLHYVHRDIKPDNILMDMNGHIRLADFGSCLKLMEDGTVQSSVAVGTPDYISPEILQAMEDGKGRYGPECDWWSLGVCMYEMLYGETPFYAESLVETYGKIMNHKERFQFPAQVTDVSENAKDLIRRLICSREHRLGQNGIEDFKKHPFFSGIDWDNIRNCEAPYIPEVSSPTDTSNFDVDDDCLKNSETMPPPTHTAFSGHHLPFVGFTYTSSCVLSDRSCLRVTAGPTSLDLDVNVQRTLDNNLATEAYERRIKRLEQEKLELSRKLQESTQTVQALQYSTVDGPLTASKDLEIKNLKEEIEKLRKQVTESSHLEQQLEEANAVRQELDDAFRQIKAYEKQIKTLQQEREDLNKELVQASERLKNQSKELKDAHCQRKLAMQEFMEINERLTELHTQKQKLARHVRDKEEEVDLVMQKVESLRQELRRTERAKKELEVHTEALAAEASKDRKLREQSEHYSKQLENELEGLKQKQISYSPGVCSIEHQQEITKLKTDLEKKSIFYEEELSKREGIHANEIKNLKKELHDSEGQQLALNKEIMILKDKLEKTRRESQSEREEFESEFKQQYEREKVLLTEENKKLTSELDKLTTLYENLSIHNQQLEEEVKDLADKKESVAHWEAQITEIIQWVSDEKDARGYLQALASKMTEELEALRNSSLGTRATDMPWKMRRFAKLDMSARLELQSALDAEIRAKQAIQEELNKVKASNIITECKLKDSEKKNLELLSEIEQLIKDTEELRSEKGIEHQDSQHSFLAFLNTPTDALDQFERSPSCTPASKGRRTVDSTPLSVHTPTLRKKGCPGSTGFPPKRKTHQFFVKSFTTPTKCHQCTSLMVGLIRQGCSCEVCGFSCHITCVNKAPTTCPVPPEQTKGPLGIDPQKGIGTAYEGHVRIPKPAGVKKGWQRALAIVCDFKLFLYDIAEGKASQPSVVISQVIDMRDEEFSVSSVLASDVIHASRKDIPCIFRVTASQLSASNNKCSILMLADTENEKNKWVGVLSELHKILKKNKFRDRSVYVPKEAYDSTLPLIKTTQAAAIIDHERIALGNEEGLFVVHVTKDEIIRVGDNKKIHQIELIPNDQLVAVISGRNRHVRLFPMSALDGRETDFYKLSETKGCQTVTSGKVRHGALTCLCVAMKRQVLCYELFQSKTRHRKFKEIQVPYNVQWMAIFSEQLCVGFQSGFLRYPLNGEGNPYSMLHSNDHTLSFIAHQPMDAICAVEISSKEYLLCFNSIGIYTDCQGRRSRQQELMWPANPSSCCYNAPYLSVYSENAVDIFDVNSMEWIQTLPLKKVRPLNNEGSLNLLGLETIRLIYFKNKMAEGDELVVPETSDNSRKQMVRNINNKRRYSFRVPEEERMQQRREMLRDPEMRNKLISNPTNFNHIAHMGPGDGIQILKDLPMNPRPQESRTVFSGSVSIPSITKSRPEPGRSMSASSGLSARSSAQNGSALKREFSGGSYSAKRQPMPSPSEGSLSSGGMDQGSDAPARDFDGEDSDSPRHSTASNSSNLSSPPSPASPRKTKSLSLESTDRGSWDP
Chain of MAP kinase-activated protein kinase 2 (Homo sapiens) (P49137 whole entry, looked up): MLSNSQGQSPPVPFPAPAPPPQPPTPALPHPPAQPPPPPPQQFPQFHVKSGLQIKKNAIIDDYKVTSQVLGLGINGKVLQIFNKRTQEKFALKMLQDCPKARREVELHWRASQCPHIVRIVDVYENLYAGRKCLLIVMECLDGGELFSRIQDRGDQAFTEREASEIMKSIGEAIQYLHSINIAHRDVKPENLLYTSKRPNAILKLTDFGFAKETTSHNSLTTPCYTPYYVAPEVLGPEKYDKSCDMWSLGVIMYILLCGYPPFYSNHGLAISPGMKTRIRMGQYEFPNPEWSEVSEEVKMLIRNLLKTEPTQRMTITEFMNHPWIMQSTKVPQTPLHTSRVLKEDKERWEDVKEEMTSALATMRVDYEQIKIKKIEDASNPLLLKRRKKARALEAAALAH

SMILES | residual activity [1] [%] | residual activity [2] [%] | residual activity [3] [%] | residual activity [4] [%] | residual activity [5] [%] | residual activity [6] [%] | residual activity [7] [%] | residual activity [8] [%] | residual activity [9] [%] | residual activity [10] [%] | residual activity [11] [%] | residual activity [12] [%] | residual activity [13] [%] | residual activity [14] [%] | residual activity [15] [%] | residual activity [16] [%] | residual activity [17] [%] | residual activity [18] [%] | residual activity [19] [%] | residual activity [20] [%]
c1ccc2c(-c3ccncc3)c[nH]c2c1 | 94 | 101 | 81 | 77 | 87 | 75 | 91 | 76 | 85 | 43 | 77 | 93 | 101 | 94 | 72 | 66 | 74 | 60 |  | 
COc1ccc(CNc2nc(N(CCO)CCO)nc3c2ncn3C(C)C)cc1 | 81 | 98 | 85 | 72 | 103 | 120 | 77 | 38 | 103 | 92 | 102 | 100 | 86 | 95 | 108 | 68 | 82 | 41 | 108 | 89
Cn1cnc2cc3c(Nc4cccc(Br)c4)ncnc3cc21 | 94 | 87 | 102 | 94 | 91 | 88 | 92 | 103 | 103 | 75 | 83 | 74 | 96 | 74 | 74 | 94 | 64 | 40 | 105 | 87
COc1ccc(C(=O)Nc2sc3c(c2C(N)=O)CCCC3)cc1OC | 88 | 79 | 81 | 81 | 120 | 101 | 78 | 78 | 95 | 92 | 80 | 120 | 90 | 73 | 80 | 66 | 90 | 96 | 92 | 85
CCN(CC)CCCCN1c2ccccc2Oc2ccc(Cl)cc21 | 133 | 146 | 106 | 106 | 117 | 115 | 96 | 105 | 107 | 95 | 99 | 119 | 120 | 118 | 79 | 102 | 93 | 102 | 133 | 119
CC#CC(=O)Nc1cc2c(Nc3ccc(F)c(Cl)c3)ncnc2cn1 | 92 | 96 | 87 | 83 | 111 | 103 | 76 | 99 | 96 | 91 | 77 | 140 | 97 | 90 | 73 | 110 | 98 | 100 | 98 | 87
Cn1cc(/C=C2\C(=O)Nc3ccc(S(N)(=O)=O)cc32)c2ccccc21 | 71 | 88 | 23 | 7 | 42 | 19 | 42 | 51 | 56 | 61 | 69 | 85 | 89 | 59 | 63 | 82 | 6 | 3 | 103 | 89
O=C(Nc1cccc(Nc2cc(Nc3cccc(C(F)(F)F)c3)ncn2)c1)C1CC1 | 71 | 91 | 83 | 79 | 78 | 88 | 89 | 89 | 105 | 97 | 76 | 66 | 104 | 106 | 75 | 81 | 79 | 36 | 92 | 115
Cc1cc2ncc(-c3ccccc3)nc2cc1C | 93 | 93 | 84 | 90 |  | 90 | 72 | 77 | 94 | 82 | 86 | 106 | 76 | 93 | 77 | 96 | 92 | 102 |  | 81
c1ccc(-c2n[nH]c3c2oc2ccccc23)cc1 |  |  | 69 | 44 |  |  | 43 | 7 | 73 | 34 | 76 | 89 | 87 | 67 | 66 | 64 | 69 | 39 | 92 | 116
COc1cc2ncnc(Nc3ccc(O)c(Br)c3)c2cc1OC | 106 | 106 | 70 | 54 | 119 | 80 | 73 | 28 | 83 | 47 | 88 | 27 | 119 | 94 | 71 | 37 | 45 | 11 | 82 | 84
CC(=O)O/N=C1\C(=C2\C(=O)Nc3cc(Br)ccc32)Nc2ccccc21 | 93 | 90 | 77 | 39 | 98 | 113 | 69 | 52 | 103 | 86 | 96 | 76 | 83 | 105 | 90 | 71 | 55 | 16 | 93 | 101
O=C1Nc2cc(Br)ccc2/C1=C1/Nc2ccccc2/C1=N\O | 90 | 91 | 21 | 19 | 71 | 107 | 34 | 48 | 91 | 70 | 87 | 65 | 80 | 93 | 25 | 32 | 21 | 10 | 141 | 103
O=Nc1c(-c2c(O)[nH]c3ccccc23)[nH]c2ccccc12 | 76 | 88 | 37 | 5 | 64 | 55 |  | 7 | 54 | 10 | 63 | 40 | 52 | 7 | 46 | 13 | 6 | 1 | 142 | 135
Nc1ccc2ncnc(NCCc3ccc(Oc4ccccc4)cc3)c2c1 | 106 | 105 | 87 | 62 | 99 | 101 | 63 | 40 | 101 | 82 | 90 | 82 | 73 | 96 | 104 | 64 |  | 80 | 131 | 124
CCN(CC)C(=O)c1ccc(Nc2nc(OCC3CCCCC3)c3nc[nH]c3n2)cc1 | 39 | 69 | 60 | 17 | 48 | 48 | 40 | 3 | 94 | 63 | 75 | 41 | 56 | 16 |  |  | 2 | 1 | 99 | 73
O=[N+]([O-])c1ccc(-c2nc(-c3ccc(F)cc3)c(-c3ccncc3)[nH]2)cc1 | 102 | 104 | 91 | 90 | 109 | 127 | 97 | 87 | 74 | 63 | 50 | 4 | 101 | 98 | 100 | 86 |  | 83 | 126 | 98
Cc1cccc(-c2[nH]c(C(C)(C)C)nc2-c2ccc3c(c2)OCO3)n1 | 96 |  | 85 | 77 |  | 96 | 75 | 103 | 101 | 90 | 70 | 39 | 107 | 83 | 84 | 90 | 99 |  |  | 
Nc1cccc(-c2cc3c(Oc4cccc(O)c4)ncnc3[nH]2)c1 | 82 |  | 51 | 11 | 94 | 102 | 73 | 29 | 41 | 7 | 74 | 20 | 80 | 70 | 85 | 25 | 7 | 1 | 123 | 
COc1ccc(OC)c2c(=S)c3ccccc3[nH]c12 |  | 89 | 87 | 74 | 114 | 110 | 102 | 84 | 108 | 94 | 112 | 96 | 81 | 90 | 132 | 71 |  | 89 | 119 | 93
O=C1Nc2ccc(Br)cc2/C1=C\c1cc2c([nH]1)CCCC2 | 106 | 101 | 72 | 59 |  |  | 78 |  |  |  | 76 | 84 |  |  | 83 | 84 | 63 | 49 | 108 | 110
N#CCCc1ccc2c(c1)-c1[nH]c3ccc([N+](=O)[O-])cc3c1CC(=O)N2 | 39 | 49 | 30 | 9 |  |  | 69 | 52 | 38 | 17 |  |  |  |  |  |  | 7 | 2 | 35 | 19
N#Cc1cnc2cnc(NCc3cccnc3)cc2c1Nc1ccc(F)c(Cl)c1 | 64 |  | -1 | -1 | 91 | 91 | 2 | 0 | 93 | 90 | 10 | 7 | 83 | 74 | 69 | 46 | 99 | 99 | 14 | 9
C[C@@H](N)[C@H]1CC[C@H](C(=O)Nc2ccncc2)CC1 | 82 | 85 | 95 |  | 104 | 106 | 105 | 87 | 99 | 108 | 101 | 99 | 107 | 121 |  |  | 105 | 101 | 98 | 84
O=C(O)c1ccc2c3c1cccc3c(=O)n1c3ccccc3nc21 | 95 | 106 | 81 | 35 | 94 | 97 | 91 | 53 |  | 5 | 92 | 64 | 87 | 46 | 88 | 35 | 33 | 5 | 107 | 115
Cc1cncc2cccc(S(=O)(=O)N3CCCN(C(=O)CN)C[C@H]3C)c12 | 87 |  | 73 | 43 |  |  | 74 | 24 | 91 | 72 |  |  | 82 |  | 94 | 99 | 86 | 62 | 98 | 99
CC(=O)c1ccc(N2CCOCC2)cc1O |  | 111 | 93 | 91 | 102 |  | 90 | 100 | 108 | 88 | 75 | 91 | 104 | 96 | 83 | 85 | 89 | 97 | 105 | 92
O=C(Nc1cccc(Nc2nccc(Nc3cccc(C(F)(F)F)c3)n2)c1)C1CC1 | 100 | 107 | 93 | 50 | 106 | 77 | 61 | 63 | 87 | 59 | 76 | 51 | 85 | 87 | 54 | 66 | 82 | 29 | 117 | 130
Cc1nc(-c2ccccc2)c(-c2ccncc2)o1 | 110 | 101 | 97 | 89 | 105 | 106 | 104 | 89 | 118 | 88 | 99 | 37 | 100 | 103 | 106 | 88 | 106 | 102 | 114 | 129
